Laboratory results from PubChem BioAssay (Tox21).
Records with an inconclusive call do not appear. Calls of active or inactive are those of the source. Calls follow the shape of the dose curve; as a rule, active = well fitted curve in the direction sought with a large enough effect in the repeat runs; inconclusive = weak or mixed curves; inactive = no such curve, though single readings can be large; an effect the other way counts as inactive or inconclusive.

Columns and labels:
[1] = qHTS RealTime-Glo MT Cell Viability Assay in HepG2 cells - 40 hour (AID 1224870); also: nearly all actives have a fitted effect of over 50% in size
Method in brief: (§1)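 HepG2 cells (600/well) mixed with RealTime-Glo MT reagent, settled 5 h at 37 C/5% CO2 before compound addition. Nonlytic NanoLuc luminescence from viable-cell prosubstrate reduction read repeatedly during 40 h treatment at 37 C.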

[2] = A CellTox Green Cytotoxicity Assay to monitor cytotoxicity in HEK293 cells - 40 hour (AID 1224871); also: nearly all actives have a fitted effect of over 45% in size
Method in brief: (§2)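 Cytotoxicity was tracked continuously in HEK293 cells by a DNA-binding dye excluded from viable cells. Compounds were transferred in DMSO 5 h after seeding; fluorescence was recorded at intervals up to 40 h.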

[3] = qHTS RealTime-Glo MT Cell Viability Assay in HEK293 cells - 16 hour (AID 1224872); also: top concentration of the series differs between compounds; nearly all actives have a fitted effect of over 50% in size
Method in brief: (§3)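 HEK293 cells were seeded at 600 cells/well together with NanoLuc luciferase and cell-permeant prosubstrate, preincubated 5 h at 37 C/5% CO2, then given compound in DMSO by pintool. Luminescence from viable-cell prosubstrate reduction was read repeatedly over 40 h.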

[4] = qHTS RealTime-Glo MT Cell Viability Assay in HepG2 cells - 8 hour (AID 1224873); also: nearly all actives have a fitted effect of over 55% in size
Method in brief: as §1

[5] = A CellTox Green Cytotoxicity Assay to monitor cytotoxicity in HEK293 cells - 24 hour (AID 1224875); also: series mostly up to about 77 µM; nearly all actives have a fitted effect of over 45% in size
Method in brief: as §2

[6] = A CellTox Green Cytotoxicity Assay to monitor cytotoxicity in HepG2 cells - 16 hour (AID 1224876); also: nearly all actives have a fitted effect of over 45% in size
Method in brief: (§4)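 Real-time, homogeneous cytotoxicity readout: dead-cell DNA staining by CellTox Green in HepG2 monolayers, fluorescence measured at timed intervals up to 40 h of continuous compound exposure.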

[7] = A CellTox Green Cytotoxicity Assay to monitor cytotoxicity in HepG2 cells - 24 hour (AID 1224878); also: nearly all actives have a fitted effect of over 45% in size
Method in brief: as §4

[8] = A CellTox Green Cytotoxicity Assay to monitor cytotoxicity in HepG2 cells - 40 hour (AID 1224879); also: nearly all actives have a fitted effect of over 40% in size
Method in brief: as §4

[9] = qHTS RealTime-Glo MT Cell Viability Assay in HEK293 cells - 0 hour (AID 1224880)
Method in brief: (§5)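 Nonlytic bioluminescent viability monitoring. HEK293 at 600 cells/well with reagent; 5 h settle; compound transfer by pintool; plates held at 37 C and read at set time points.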

[10] = A CellTox Green Cytotoxicity Assay to monitor cytotoxicity in HEK293 cells - 32 hour (AID 1224881); also: nearly all actives have a fitted effect of over 40% in size
Method in brief: as §2

[11] = A CellTox Green Cytotoxicity Assay to monitor cytotoxicity in HepG2 cells - 0 hour (AID 1224882); also: nearly all actives have a fitted effect of over 35% in size
Method in brief: as §4

[12] = A CellTox Green Cytotoxicity Assay to monitor cytotoxicity in HepG2 cells - 32 hour (AID 1224883); also: nearly all actives have a fitted effect of over 50% in size
Method in brief: as §4

[13] = A CellTox Green Cytotoxicity Assay to monitor cytotoxicity in HEK293 cells - 8 hour (AID 1224884); also: nearly all actives have a fitted effect of over 35% in size
Method in brief: as §2

[14] = qHTS RealTime-Glo MT Cell Viability Assay in HepG2 cells - 16 hour (AID 1224885); also: nearly all actives have a fitted effect of over 50% in size
Method in brief: (§6)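 HepG2 cells were seeded at 600 cells/well together with NanoLuc luciferase and a cell-permeant prosubstrate, preincubated 5 h at 37 C/5% CO2, then pin-dosed with compounds in DMSO. Nonlytic luminescence from viable cells was read at each time point.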

[15] = qHTS RealTime-Glo MT Cell Viability Assay in HEK293 cells - 8 hour (AID 1224887)
Method in brief: as §5

[16] = A CellTox Green Cytotoxicity Assay to monitor cytotoxicity in HEK293 cells - 16 hour (AID 1224888); also: nearly all actives have a fitted effect of over 35% in size
Method in brief: as §2

[17] = qHTS RealTime-Glo MT Cell Viability Assay in HepG2 cells - 0 hour (AID 1224889); also: nearly all actives have a fitted effect of over 50% in size
Method in brief: as §6

[18] = qHTS RealTime-Glo MT Cell Viability Assay in HEK293 cells - 40 hour (AID 1224874); settings: RealTime-Glo luminescence; max response: active compounds read low; also: nearly all actives have a fitted effect of over 50% in size
Method in brief: as §5

[19] = qHTS RealTime-Glo MT Cell Viability Assay in HepG2 cells - 32 hour (AID 1224877); also: nearly all actives have a fitted effect of over 55% in size
Method in brief: as §6

[20] = qHTS RealTime-Glo MT Cell Viability Assay in HEK293 cells - 24 hour (AID 1224886)
Method in brief: as §3
% is scaled to controls: 0 for no effect and ±100 for the full control effect.

CC[C@H](O)C(C[C@H](C)N(C)C)(c1ccccc1)c1ccccc1
inactive: Potency [1] | Potency [2] | Potency [3] | outcome [4] | Potency [5] | Potency [6] | Potency [7] | Potency [8] | outcome [9] | Potency [10] | outcome [11] | Potency [12] | Potency [13] | Potency [14] | Potency [15] | Potency [16] | outcome [17]

COc1ccc(C=O)cc1O
inactive: Potency [1] | Potency [2] | Potency [3] | max response [18] 0.952% | Potency [5] | Potency [6] | Potency [19] | Potency [7] | Potency [8] | outcome [9] | Potency [10] | outcome [11] | Potency [12] | Potency [20] | Potency [15] | Potency [16] | outcome [17]

CNC(=O)NC(O)C(Cl)(Cl)Cl (stereo unspecified)
inactive: Potency [1] | Potency [2] | Potency [3] | max response [18] 9.22% | Potency [5] | Potency [6] | Potency [19] | Potency [7] | Potency [8] | outcome [9] | Potency [10] | outcome [11] | Potency [12] | Potency [13] | Potency [14] | Potency [20] | Potency [15] | Potency [16] | outcome [17]

c1cncc([C@@H]2CCCCN2)c1
inactive: Potency [1] | Potency [2] | Potency [3] | outcome [4] | max response [18] 9.53% | Potency [5] | Potency [6] | Potency [7] | Potency [8] | outcome [9] | Potency [12] | Potency [13] | Potency [14] | Potency [20] | Potency [15] | Potency [16] | outcome [17]

CCN(CCO)CCO
inactive: Potency [1] | Potency [2] | Potency [3] | outcome [4] | max response [18] 4.13% | Potency [5] | Potency [6] | Potency [8] | outcome [9] | Potency [10] | outcome [11] | Potency [13] | Potency [20] | Potency [15] | Potency [16] | outcome [17]

O=C(O)c1c(Cl)ccc2cc(Cl)cnc12
inactive: Potency [1] | Potency [2] | Potency [3] | max response [18] 17.7% | Potency [5] | Potency [6] | Potency [19] | Potency [7] | Potency [8] | outcome [9] | Potency [10] | outcome [11] | Potency [13] | Potency [14] | Potency [15] | Potency [16] | outcome [17]

Cc1ccc(-c2nc3ccc(C)cn3c2CC(=O)N(C)C)cc1
inactive: Potency [1] | Potency [2] | Potency [3] | outcome [4] | Potency [5] | Potency [6] | Potency [19] | Potency [7] | Potency [8] | outcome [9] | Potency [10] | outcome [11] | Potency [12] | Potency [13] | Potency [14] | Potency [15] | Potency [16] | outcome [17]

CCC(=O)OC1(c2ccccc2)CCN(C)CC1
inactive: Potency [1] | Potency [2] | Potency [3] | max response [18] -7.76% | Potency [5] | Potency [6] | Potency [19] | Potency [7] | Potency [8] | outcome [9] | Potency [10] | outcome [11] | Potency [12] | Potency [13] | Potency [14] | Potency [20] | Potency [15] | Potency [16] | outcome [17]

O=P(O)(O)c1ccccc1
inactive: Potency [1] | Potency [2] | Potency [3] | outcome [4] | max response [18] 9.41% | Potency [5] | Potency [6] | Potency [8] | outcome [9] | Potency [10] | outcome [11] | Potency [13] | Potency [20] | Potency [15] | Potency [16] | outcome [17]

NNC(N)=O
inactive: Potency [1] | Potency [2] | Potency [3] | outcome [4] | max response [18] 0.384% | Potency [5] | Potency [6] | Potency [8] | outcome [9] | Potency [12] | Potency [13] | Potency [14] | Potency [20] | Potency [15] | Potency [16] | outcome [17]

CCc1ccc(C2CCNCC2)cc1
inactive: Potency [1] | Potency [2] | Potency [3] | outcome [4] | max response [18] 7.03% | Potency [5] | Potency [6] | Potency [7] | Potency [8] | Potency [13] | Potency [14] | Potency [20] | Potency [15] | Potency [16] | outcome [17]

CC(C)(C)C(=O)Cl
inactive: Potency [1] | Potency [2] | Potency [3] | max response [18] -0.811% | Potency [5] | Potency [6] | Potency [19] | Potency [7] | Potency [8] | outcome [9] | Potency [10] | Potency [12] | Potency [13] | Potency [20] | Potency [15] | Potency [16] | outcome [17]

CCOC(=O)Nc1cccc(OC(=O)Nc2ccccc2)c1
inactive: Potency [1] | Potency [2] | Potency [3] | outcome [4] | Potency [5] | Potency [6] | Potency [19] | outcome [9] | Potency [10] | outcome [11] | Potency [13] | Potency [14] | Potency [15] | Potency [16] | outcome [17]

C#CCOC(=O)/C=C(C)/C=C/CC(C)CCCC(C)C (stereo unspecified)
inactive: Potency [1] | Potency [2] | Potency [3] | max response [18] 17.6% | Potency [5] | Potency [6] | Potency [19] | Potency [7] | Potency [8] | outcome [9] | Potency [10] | outcome [11] | Potency [13] | Potency [14] | Potency [20] | Potency [15] | Potency [16] | outcome [17]

N#CC(Br)(Br)C(N)=O
inactive: Potency [1] | Potency [2] | Potency [3] | outcome [4] | max response [18] -10% | Potency [5] | outcome [9] | Potency [10] | outcome [11] | Potency [13] | Potency [14] | Potency [15] | Potency [16] | outcome [17]
